Measurements: PubChem BioAssay AID1159580 (chemical genetic matrix, 2015)
The whole screen tested about 5,500 compounds, of which about 2,000 (36%) were called active. Another 18% or so got no clear call; they are omitted. The list shows a part of the results. Values without a mark were called inactive. No stated cut-off is given here; in the data, active means normalized growth mostly below about 0.91 (no sharp cut-off); inconclusive means no clear call, values can overlap the other calls; inactive means mostly above about 0.92.

Assay: chemical genetic growth profiling, strain panel (AID 1159580);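 further: tested at 20 µM; growth read once vehicle control cultures reached saturation at 30 °C; 1 = growth at the plate median or of vehicle wells; lower values mean less growth of the strain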
Settings: S. cerevisiae deletion strains, growth OD

With `CC1=CC2C(CC1=O)C(C)=CCC2C(C)C` (stereo unspecified) the normalized growth (locus YJR066W, strain TOR1, hits give low values) was 0.949, the normalized growth (locus YKL009W, strain mrt4, hits give low values) was 0.945 and the normalized growth (locus YKL068W, hits give low values) was 0.978. The normalized growth (locus YKL085W, strain MDH1 (second series), hits give low values) was 0.932, the normalized growth (locus YKL085W, strain MDH1, hits give low values) was 0.932 and the normalized growth (locus YKL160W, strain elf1, hits give low values) was 0.992. The normalized growth (locus YKR001C, strain vps1, hits give low values) was 0.623 (active), the normalized growth (locus YKR026C, strain gcn3, hits give low values) was 0.983 and the normalized growth (locus YKR091W, strain srl3, hits give low values) was 1.01. For the same molecule, the normalized growth (locus YLL001W, strain dnm1, hits give low values) was 0.998, the normalized growth (locus YLL026W, hits give low values) was 1.01 and the normalized growth (locus YLL041C, strain sdh2, hits give low values) was 1. It also gave a normalized growth (locus YLR027C, strain aat2, hits give low values) of 0.997, a normalized growth (locus YLR039C, strain RIC1, hits give low values) of 0.717 and a normalized growth (locus YLR058C, strain SHM2, hits give low values) of 0.994. For the same molecule, the normalized growth (locus YLR102C, strain apc9, hits give low values) was 0.985, the normalized growth (locus YLR113W, strain HOG1, hits give low values) was 0.968 and the normalized growth (locus YLR221C, strain rsa3, hits give low values) was 0.979. The normalized growth (locus YLR258W, strain gsy2, hits give low values) was 1, the normalized growth (locus YLR262C, strain YPT6 (second series), hits give low values) was 0.896 and the normalized growth (locus YLR262C, strain YPT6, hits give low values) was 0.709. The normalized growth (locus YLR268W, strain sec22, hits give low values) was 0.923, the normalized growth (locus YLR320W, strain mms22, hits give low values) was 0.9 and the normalized growth (locus YLR330W, strain CHS5, hits give low values) was 0.873 (active). It also gave a normalized growth (locus YLR342W, strain FKS1 (second series), hits give low values) of 0.864, a normalized growth (locus YLR342W, strain FKS1, hits give low values) of 1.01 and a normalized growth (locus YLR357W, strain rsc2, hits give low values) of 1.03. The normalized growth (locus YLR370C, strain arc18, hits give low values) was 1.02, the normalized growth (locus YLR371W, strain rom2, hits give low values) was 0.841 (active) and the normalized growth (locus YLR384C, strain iki3, hits give low values) was 1. For the same molecule, the normalized growth (locus YLR418C, strain cdc73, hits give low values) was 0.687 (active), the normalized growth (locus YML016C, strain PPZ1, hits give low values) was 1.01 and the normalized growth (locus YML032C, strain rad52, hits give low values) was 0.948. The normalized growth (locus YML120C, strain ndi1, hits give low values) was 1, the normalized growth (locus YML124C, strain tub3, hits give low values) was 0.985 and the normalized growth (locus YMR058W, strain fet3, hits give low values) was 1.01. For the same molecule, the normalized growth (locus YMR078C, strain ctf18, hits give low values) was 0.974, the normalized growth (locus YMR125W, strain sto1, hits give low values) was 1.01 and the normalized growth (locus YMR129W, hits give low values) was 1.03. For the same molecule, the normalized growth (locus YMR205C, strain PFK2, hits give low values) was 0.966, the normalized growth (locus YMR223W, strain ubp8, hits give low values) was 0.901 (active) and the normalized growth (locus YMR231W, strain pep5, hits give low values) was 0.984. For the same molecule, the normalized growth (locus YMR307W, strain GAS1, hits give low values) was 0.795, the normalized growth (locus YNL067W, strain RPL9B, hits give low values) was 0.986 and the normalized growth (locus YNL071W, strain lat1, hits give low values) was 0.913 (active). The normalized growth (locus YNL183C, strain NPR1, hits give low values) was 0.96, the normalized growth (locus YNL209W, strain ssb2, hits give low values) was 1.01 and the normalized growth (locus YNL233W, strain BNI4, hits give low values) was 0.874. For the same molecule, the normalized growth (locus YNL248C, strain rpa49, hits give low values) was 0.997, the normalized growth (locus YNL250W, strain rad50, hits give low values) was 0.956 and the normalized growth (locus YNL271C, strain bni1, hits give low values) was 0.936. It also gave a normalized growth (locus YNL298W, strain CLA4, hits give low values) of 0.924, a normalized growth (locus YNL307C, strain MCK1, hits give low values) of 0.914 and a normalized growth (locus YNL322C, strain KRE1 (second series), hits give low values) of 1.01. For the same molecule, the normalized growth (locus YNL322C, strain KRE1, hits give low values) was 1, the normalized growth (locus YNR049C, strain mso1, hits give low values) was 1.01 and the normalized growth (locus YNR052C, strain pop2, hits give low values) was 0.895 (active). The normalized growth (locus YOL006C, strain TOP1, hits give low values) was 0.683, the normalized growth (locus YOL012C, strain htz1) was 0.956 and the normalized growth (locus YOL147C, strain pex11, hits give low values) was 0.945. The normalized growth (locus YOR001W, strain rrp6, hits give low values) was 0.984, the normalized growth (locus YOR061W, strain CKA2, hits give low values) was 0.967 and the normalized growth (locus YOR069W, strain VPS5, hits give low values) was 0.978. It also gave a normalized growth (locus YOR070C, strain gyp1, hits give low values) of 0.992, a normalized growth (locus YOR080W, strain dia2, hits give low values) of 1.01 and a normalized growth (locus YOR083W, strain WHI5, hits give low values) of 0.966. The normalized growth (locus YOR106W, strain vam3, hits give low values) was 0.973, the normalized growth (locus YOR136W, strain idh2, hits give low values) was 0.959 and the normalized growth (locus YOR144C, strain elg1, hits give low values) was 0.969. For the same molecule, the normalized growth (locus YOR184W, strain ser1, hits give low values) was 0.634 (active), the normalized growth (locus YOR231W, strain MKK1, hits give low values) was 0.993 and the normalized growth (locus YOR265W, strain rbl2, hits give low values) was 1.01. The normalized growth (locus YOR270C, strain vph1, hits give low values) was 0.844, the normalized growth (locus YOR290C, strain snf2, hits give low values) was 0.972 and the normalized growth (locus YOR316C, strain cot1, hits give low values) was 0.983. For the same molecule, the normalized growth (locus YPL051W, strain arl3, hits give low values) was 0.886 (active), the normalized growth (locus YPL055C, strain LGE1, hits give low values) was 0.938 and the normalized growth (locus YPL078C, strain atp4, hits give low values) was 0.991. For the same molecule, the normalized growth (locus YPL106C, strain sse1, hits give low values) was 1.01, the normalized growth (locus YPL240C, strain hsp82, hits give low values) was 1.02 and the normalized growth (locus YPL256C, strain CLN2, hits give low values) was 0.957. For the same molecule, the normalized growth (locus YPR119W, strain clb2, hits give low values) was 0.978, the normalized growth (locus YPR141C, strain kar3, hits give low values) was 0.973 and the normalized growth (locus YPR163C, strain tif3, hits give low values) was 0.97. The normalized growth (locus YPR167C, strain met16, hits give low values) was 0.995 and the normalized growth (strain wtn01, hits give low values) was 0.898 (active).
